High-throughput results from PubChem.
PriA SSB inh: inhibitors of Klebsiella pneumoniae PriA binding to SSB C-terminal tail; AlphaScreen SSBct-PriA binding, biotinylated peptide; inhibition, % at 33 µM; 430,000 tested, 0.6% active; in the data active = inhibition mostly above about 37%, no sharp cut-off; inactive = mostly below about 20%
PfHsp40 rescue: compounds rescuing yeast from Plasmodium falciparum HSP40 toxicity. 340,000 tested, 0.68% active. AID 504582. growth rescue, % at 12.5 µM. S. cerevisiae expressing PfHsp40, growth rescue, ATP luminescence; in the data active = growth rescue above about 28%, passing the limit was not always enough; inconclusive = no clear call, values can overlap the other calls;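 note: yeast W303a lacking pdr1 and pdr3 grown in galactose medium; growth measured after three days at 30 °C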
PrP UTR inh: inhibition of PrP 5' UTR reporter expression; cell-based PrP 5' UTR mRNA reporter, plate reader; inhibition, % (test concentration not listed); 340,000 tested, 0.35% active; AID 488862; in the data active = inhibition above about 52%
MazEF act: MazEF (E. coli) toxin RNase activation. FAM/BHQ RNA-DNA oligo cleavage fluorescence, 5 h. activation, % at 20 µM. 350,000 tested, 0.32% active. AID 504720; in the data active = activation above about 50%
Target sequence (P0AE70 whole entry, looked up): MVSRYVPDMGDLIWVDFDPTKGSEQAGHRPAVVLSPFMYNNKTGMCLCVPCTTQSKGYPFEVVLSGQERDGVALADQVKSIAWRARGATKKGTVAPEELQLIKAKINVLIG
PrPC surface inh: inhibitors of human cell surface prion protein PrPC. inhibition, % at 13.8 µM. TR-FRET read-out. 370,000 tested, 0.43% active. P04156. AID 720596; in the data active = inhibition above about 24%
PrP UTR cherry: prion 5' UTR mRNA inhibition, cherry-pick retest | shares compounds with PrP UTR inh | cell-based prion protein 5' UTR reporter, plate reader | inhibition, % at 2.5 µM | 1,100 tested, 48% active | AID 504592; in the data active = inhibition above about 54%; inconclusive = no clear call, values can overlap the other calls
Each line names hits and unclear results; the compound was inactive in the other large screens (follow-up assays come after a bar, where shown). In the library only some 1.8% were active in any assay of this set; here they are far more common.

Cn1ncc(Cl)c1C(=O)Nc1cc(C(F)(F)F)ccc1F	none
O=C(O)Cc1sc(Nc2ccc(Cl)cc2)nc1-c1cccs1	PrP UTR inh 88 | PrP UTR cherry inactive
Nc1ccccc1S(N)(=O)=O	none
O=C1CC(N2CCN(c3ccc(O)cc3)CC2)C(=O)N1c1ccc2c(c1)OCO2 (centres undefined)	none
Nc1nc2nc(-c3ccc(Cl)cc3)cc(C(F)(F)F)n2n1	none (no result: PrPC surface inh)
C[C@]12CC[C@H](O)C[C@H]1CC[C@@H]1[C@@H]2C[C@@H](O)[C@]2(C)[C@@H](C3=CC(=O)OC3)CC[C@]12O	PrP UTR inh 59 | PrP UTR cherry 66
Nc1nnc(Sc2ccc(Cl)cc2[N+](=O)[O-])s1	none
Cc1cc(C(=O)CN2C(=O)c3ccccc3S2(=O)=O)c(C)n1CC1CCCO1 (centres undefined)	PrP UTR inh 88 | PrP UTR cherry 86
O=C(N/N=C/c1ccncc1)c1cccc(N/N=C/c2ccncc2)c1	PrP UTR inh 72 (no result: PriA SSB inh) | PrP UTR cherry inactive
COc1cc2cc(C(=O)N3CC(COS(C)(=O)=O)c4ccc(O)cc43)[nH]c2c(OC)c1OC (centres undefined)	PfHsp40 rescue 63, PrP UTR inh 97 (no result: PrPC surface inh) | PrP UTR cherry 97
CC(C)c1nc(SCC(=O)NC2CCCCC2)c2ccccc2n1	none
C=C(C1=CCN(S(=O)C(C)(C)C)[C@@H]1CCO)c1ccccc1 (some centres undefined)	PrP UTR inh 59 | PrP UTR cherry inactive
Oc1c(Br)cc(Br)cc1C=Nc1nccs1	none (no result: PfHsp40 rescue, PrP UTR inh, MazEF act, PrPC surface inh)
COc1ccc2c(=O)cc(-c3cccnc3)oc2c1OC	PrP UTR inh 54 | PrP UTR cherry inactive
Cc1c(Cl)cccc1Nc1n[nH]c(=S)s1	PrP UTR inh 71 | PrP UTR cherry inactive
COc1cc(/C=C(/C#N)c2nc3ccccc3[nH]2)ccc1OCC(=O)Nc1ccccc1C	none
O=C(NC1CCCCC1)c1cc(C(=O)c2ccccc2Br)c[nH]1	PrP UTR inh 71 | PrP UTR cherry inactive
CCCOc1ccc2cc(-c3ccccn3)c(=O)oc2c1	PrP UTR inh 78 | PrP UTR cherry 57
COc1c(C)cc(C(=O)C2CCCN(C(=O)c3ccc4[nH]ccc4c3)C2)cc1C (centres undefined)	PrP UTR inh 78 | PrP UTR cherry inactive
CCOC(=O)C(NC(=O)c1cccc(Cl)c1)(OCc1ccc(F)cc1)C(F)(F)F (centres undefined)	none
CCCCCCCCCCCCCCCCCCNc1ccn(C2OC(COP(=O)(O)OCC3OC(n4cc(F)c(=O)[nH]c4=O)CC3O)C(O)C2O)c(=O)n1 (centres undefined)	PfHsp40 rescue 42, PrP UTR inh 63 | PrP UTR cherry inactive
CCOc1ccc(CN2C(=O)c3ccccc3C2=O)cc1C(=O)NC1CC(C)(C)NC(C)(C)C1	PrP UTR inh 85 | PrP UTR cherry inactive
CCCOc1cccc(C2C(C(=O)c3ccco3)=C(O)C(=O)N2c2nnc(C)s2)c1 (centres undefined)	none
Cc1nc2c(-c3ccc(F)cc3)cnn2c(N)c1-c1ccccc1	PrP UTR inh 68 | PrP UTR cherry inactive
Oc1c(Br)cc(Br)cc1C=Nc1ccc(-c2ccccc2)cc1	none (no result: PfHsp40 rescue, PrP UTR inh, MazEF act, PrPC surface inh)
COc1ccc(-c2ccc(=O)n(Cc3cc(=O)n4ccccc4n3)n2)cc1	PrP UTR inh 66 | PrP UTR cherry inactive
CC(C)c1ccc(-n2cccc2/C=C2/C(=N)N3C=CSC3=NC2=O)cc1	none
COc1ccc(N/C=C/C(=O)c2cc(OC)c(OC)c(OC)c2)cc1	PrP UTR inh 71 | PrP UTR cherry 89
Cc1ccn(-c2ccc(Nc3ccc(NC(=O)C4CCCCC4)cc3)nn2)n1	none (no result: PfHsp40 rescue, PrP UTR inh, MazEF act, PrPC surface inh)
Cc1cc(NC(=O)CCSc2nc(-c3ccco3)cc(C(F)(F)F)n2)no1	none
O/N=C/c1cc(Br)ccc1OCc1ccc(F)cc1	none (no result: PriA SSB inh)
CCOC(=O)CSC1=NC(=O)/C(=C/c2ccc(Br)cc2)S1	none
COc1ccc(Cl)cc1NC(=O)CCn1cnc2ccccc2c1=O	PrP UTR inh 70 | PrP UTR cherry inactive
CCOc1ccc2nc(NC(=O)c3ccccn3)sc2c1	PrP UTR inh 63 | PrP UTR cherry inactive
O=[N+]([O-])c1nn(-c2ccc3c(c2)OCCO3)n(O)c1=NC1CCCC1	none
CCSc1nc(-c2ccccc2)nc(C(Cl)Cl)n1	PrP UTR inh 63 | PrP UTR cherry 79
COC(C(=O)C(O)C(C)O)C1Cc2cc3cc(OC4CC(OC5CC(O)C(O)C(C)O5)C(O)C(C)O4)c(C)c(O)c3c(O)c2C(=O)C1OC1CC(OC2CC(OC3CC(O)C(OC)C(C)O3)C(O)C(C)O2)C(O)C(C)O1 (centres undefined)	PrP UTR inh 70 | PrP UTR cherry 71
C=CCn1c(O)c(C=Nc2ccc(OC)cc2C)c(=O)[nH]c1=O	PrP UTR inh 55 | PrP UTR cherry inactive
O=C(CSc1ncccn1)NN=Cc1ccccc1[N+](=O)[O-]	none (no result: PfHsp40 rescue, PrP UTR inh, MazEF act, PrPC surface inh)
Cc1ccc(C(c2nnnn2CC2CCCO2)N2CCN(Cc3ccccc3)CC2)cc1 (centres undefined)	PrP UTR inh 67 | PrP UTR cherry inactive
COC(=O)C(O)(c1ccc(N(C)C)cc1)C(F)(F)F (centres undefined)	PrP UTR inh 66 | PrP UTR cherry inactive
COC(=O)c1ccc(CN2C(=O)NC(CC(C)C)C2=O)cc1 (centres undefined)	PrP UTR inh 81 | PrP UTR cherry inactive
O=C(CN1C(=O)C2CCCN2c2ncc(Cl)cc21)NCc1ccc2c(c1)OCO2 (centres undefined)	none
COC(=O)N(C)c1nc2ccccc2s1	none
CSc1ccc(CN(C)C(C)C(=O)Nc2ccc(F)c(F)c2F)cc1 (centres undefined)	PrP UTR inh 53 | PrP UTR cherry inactive
COc1ccccc1-[n+]1c(C)cc(/C=C2\Sc3ccccc3N2C)cc1C	PrP UTR inh 70 (no result: PriA SSB inh) | PrP UTR cherry inactive
Cc1cc(C(=O)NN=Cc2cc(Br)cc([N+](=O)[O-])c2O)c2ccccc2n1	none (no result: PfHsp40 rescue, PrP UTR inh, MazEF act, PrPC surface inh)
COC(=O)Cc1[nH]n(-c2nc3ccccc3s2)c(=O)c1C(C)=Nc1ccc(C)cc1	PrP UTR inh 92 | PrP UTR cherry 92
CC(=O)N(c1ccccc1)c1nc2ccccc2s1	none
Cc1nn(-c2ccccc2Cl)c(Cl)c1/C=N/Nc1cccc(C(=O)O)c1	PrP UTR inh 77 (no result: PriA SSB inh) | PrP UTR cherry 64
COc1cc(O)c(C(=O)O)c(-c2cc(O)c(O)cc2C)c1	PrP UTR inh 68 | PrP UTR cherry inactive
Cc1cc(NC(=O)CSc2nc(-c3ccco3)cc(C(F)(F)F)n2)no1	PrP UTR inh 67 | PrP UTR cherry 90
CCC1CCCCN1CCCNC(=O)c1cn(CC)c2ccc(S(=O)(=O)N3CCc4ccccc4C3)cc2c1=O (centres undefined)	none
CCCCc1c(-c2ccc(F)cc2F)ncn1CCc1ccccc1OC	none (no result: PriA SSB inh, PfHsp40 rescue, PrP UTR inh, MazEF act)
O=C(c1cc2c(s1)-c1ccccc1S(=O)(=O)C2)N1CCN(Cc2ccccc2)CC1	none
COc1ccc(-n2cnnc2SCc2cnc(-c3ccccc3)s2)cc1	none
COC(=O)c1cc(CN2C(=O)c3ccccc3C2=O)c(O)c([N+](=O)[O-])c1	none
Cc1cccc(NC(=S)N/N=C/C(C)c2ccccc2)c1C (centres undefined)	PrP UTR inh 59 (no result: PriA SSB inh) | PrP UTR cherry inactive
C/C=C/c1ccc(OC[C@@H](O)CN2CCN(c3cccc(C(F)(F)F)c3)CC2)c(OC)c1	none (no result: PfHsp40 rescue, PrP UTR inh, MazEF act, PrPC surface inh)
